Giardia FBPA inh – Giardia lamblia aldolase inhibition; AID 2451; purified Giardia FBPA; Potency, µM (series often up to 59.6 µM), inactives show at the highest dose activity, negative = inhibition, usual class: inhibitors; 290,000 tested, 0.71% active; A8B2U2; also: potency is read from the fitted curve at half-maximal effect; % is scaled to controls: 0 for no effect and ±100 for the full control effect; nearly all actives have a fitted effect of over 55% in size
Target sequence (A8B2U2 whole entry, looked up): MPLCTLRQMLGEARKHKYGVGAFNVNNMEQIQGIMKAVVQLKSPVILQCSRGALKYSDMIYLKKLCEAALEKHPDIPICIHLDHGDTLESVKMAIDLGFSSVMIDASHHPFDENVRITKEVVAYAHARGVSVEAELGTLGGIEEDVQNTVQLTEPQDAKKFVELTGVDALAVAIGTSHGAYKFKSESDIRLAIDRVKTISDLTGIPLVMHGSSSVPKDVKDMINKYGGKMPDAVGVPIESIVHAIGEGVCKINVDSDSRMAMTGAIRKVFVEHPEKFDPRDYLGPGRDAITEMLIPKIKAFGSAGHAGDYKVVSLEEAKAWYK
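Giardia FBPA (40 nM reagent) was preincubated 10 min at RT with compound (up to 57.5 uM final), then substrate plus GAPDH/TPI/NAD/arsenate coupling system with diaphorase/resazurin was added; resorufin fluorescence (525/598 nm) was read after 20 min.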
Pf growth 48h – P. falciparum growth inhibition at 48 hours (one generation); AID 504832; 310,000 tested, 5.9% active; P. falciparum luciferase growth in erythrocytes, 48 h; Potency, µM (titrated, usually from 28.7 µM), inactives show at the top dose activity change, negative = inhibition, hits mostly inhibitors; also: potency is read from the fitted curve at half-maximal effect; % is scaled to controls: 0 for no effect and ±100 for the full control effect
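Luciferase-expressing P. falciparum in infected erythrocytes (2% hematocrit, 0.1% parasitemia final) in RPMI 1640/0.5% Albumax were exposed to compound for 48 hours at 37 C, 5% CO2; growth read as luminescence.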
Pf growth 96h – P. falciparum growth inhibition at 96 hours; P. falciparum luciferase reporter growth, 96 h; Potency, µM (top dose mostly 28.7 µM), without a hit: top-dose activity change, negative = inhibition, hits mostly inhibitors; 320,000 tested, 6.9% active; AID 504834; also: potency is read from the fitted curve at half-maximal effect; % is scaled to controls: 0 for no effect and ±100 for the full control effect
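Two parasite generations (96 h, 37 C, 5% CO2) of compound exposure in infected erythrocytes (0.05% parasitemia, 2% hematocrit). Luciferase-reporter P. falciparum; decreased luminescence indicates inhibited growth, aimed at apicoplast-acting delayed death.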
Shiga toxin inh – blocks Shiga toxin action in Vero cells. Vero cells, Shiga toxin protein synthesis inhibition reporter. inhibition, % at 38.7 µM. 290,000 tested, 9.2% active. AID 2315; in the data active = inhibition mostly above about 28%, no sharp cut-off; inactive = mostly below about 43%; also: 0% is about no effect
NS1 function inh – blocks influenza NS1 protein function; Potency, µM (highest dose often 46.1 µM), inactives show at the top dose activity, positive = more growth; AID 2326; 270,000 tested, 0.4% active; calls by dose curve; also: potency is read from the fitted curve at half-maximal effect; actives are rising curves; nearly all actives have a fitted effect of over 50% in size
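Read-out: OD600 growth recovery of NS1-expressing budding yeast. Cells grown overnight at 30C in -URA glucose medium, washed, resuspended and diluted 1:100 in 2% galactose assay medium, pH 6.0. Same strain lacking NS1 served as positive control.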
CHX counter – counter-screen for Shiga toxin inhibitors: cycloheximide protein synthesis inhibition; cell reporter, cycloheximide protein synthesis inhibition counterscreen; max response, %; 300,000 tested, 12% active; AID 2314; in the data active = max response mostly above about 13%, no sharp cut-off; inactive = mostly below about 14%; also: read at 38.3 µM for the half of the compounds with a filed dose; 0% is about no effect
Active calls of the source: *; [ ] = remark or other dose. A selection: hits, their analogues and other compounds. The true share with any hit is near 21%. Unless noted, calls follow the shape of the dose curve; as a rule, active = well fitted curve in the direction sought with a large enough effect; inconclusive = small, poorly fitted or top-dose-only effect, or another doubt; inactive = no such curve, though single readings can be large; an effect the other way counts as inactive or inconclusive.

How did COc1ccc(S(=O)(=O)n2cccc2)cc1OC do in these assays?
Giardia FBPA inh: 4%; Pf growth 48h: 15%; Pf growth 96h: -1%; Shiga toxin inh: 12; NS1 function inh: 3%; CHX counter: 1

Results for CCN(CC(=O)Nc1ccc2c(c1)OCCO2)C(=O)/C=C/c1ccc(OC)cc1OC ?
Giardia FBPA inh: 0%; Pf growth 48h: 13%; Pf growth 96h: 12%; Shiga toxin inh: 60*; NS1 function inh: -35%; CHX counter: 28*

Results for CCOc1ccc(N(CC(=O)NC2CCCCC2)C(=O)CCC(=O)Nc2nc(C)cs2)cc1 ?
Giardia FBPA inh: -6%; Pf growth 48h: inconclusive; Pf growth 96h: 6%; Shiga toxin inh: -19; NS1 function inh: 14%; CHX counter: -3

How did Cc1cc2c3c(c1C)C1(C(=O)N3C(C)(C)CC2C)C(C#N)=C(N)OC2=C1C(=O)CC(C)(C)C2 (configuration not stated) do in these assays?
Giardia FBPA inh: 4%; Pf growth 48h: 13µM*; Pf growth 96h: 9.3µM*; Shiga toxin inh: 16; NS1 function inh: -6%; CHX counter: -2

How did CCOC(=O)NC(=O)CSc1nc2ccc([N+](=O)[O-])cc2[nH]1 do in these assays?
Giardia FBPA inh: -18%; Pf growth 48h: 20%; Pf growth 96h: 15%; Shiga toxin inh: -14; NS1 function inh: 0%; CHX counter: 8

How did Cc1ccc(C(c2sc3ncnn3c2O)N2CCCCC2)cc1 (configuration not stated) do in these assays?
Giardia FBPA inh: -10%; Pf growth 48h: inconclusive; Pf growth 96h: inconclusive; Shiga toxin inh: 37*; NS1 function inh: inconclusive; CHX counter: 10*

Results for O=C(CCc1ccc(S(=O)(=O)NC2CCCCC2)cc1)NCc1ccccn1 ?
Giardia FBPA inh: -25%; Pf growth 48h: 29%; Pf growth 96h: -14%; Shiga toxin inh: 98*; NS1 function inh: 6%; CHX counter: 44*

Results for CCCCCC(=O)O[C@H](CC(=O)O)C[N+](C)(C)C ?
Giardia FBPA inh: 3%

How did CCc1cc2c(=O)c(-c3cscn3)coc2cc1O do in these assays?
Giardia FBPA inh: 5%; Pf growth 48h: 88%; Shiga toxin inh: 67*; NS1 function inh: -8%[9.22 µM]; CHX counter: 31*

Results for COc1ccc(C(CNC(=O)c2cccc(NS(=O)(=O)c3ccc(C)c(F)c3)c2)N2CCOCC2)cc1 (configuration not stated) ?
Pf growth 48h: -15%; Pf growth 96h: 64%

What do the screens show for `COc1ccc(C(=O)O)cc1S(=O)(=O)N1CCCc2ccccc21`?
Giardia FBPA inh: -10%; Pf growth 48h: -1%; Pf growth 96h: 0%; Shiga toxin inh: 10; NS1 function inh: 7%; CHX counter: -3

How did CC(=O)c1ccc(-c2ccc(C(=O)N3CCCc4ccccc43)o2)cc1 do in these assays?
Giardia FBPA inh: -21%; Pf growth 48h: -26%; Pf growth 96h: -11%; Shiga toxin inh: 142; CHX counter: 27*

Results for Nc1ccc(-c2cc(-c3ccc(N)cc3)nc(-c3ccccc3)n2)cc1 ?
Giardia FBPA inh: 1%; Pf growth 48h: 14%; Pf growth 96h: 43%; Shiga toxin inh: -4; NS1 function inh: 20%; CHX counter: 5

Results for O=C(NN=C1CCCCCC1)c1ccc2c(c1)OCO2 ?
Giardia FBPA inh: -4%; Pf growth 48h: 25%; Pf growth 96h: 28%; Shiga toxin inh: 38; NS1 function inh: -1%; CHX counter: 38*

Results for CC(=O)Nc1ccc(NC(=O)C2CC(=O)N(Cc3ccco3)C2)cc1 (configuration not stated) ?
Pf growth 48h: 1%; Pf growth 96h: 17%

Results for COc1cc(OC)c(OC)cc1/C=C1\Oc2cc(OS(C)(=O)=O)ccc2C1=O ?
Giardia FBPA inh: -7%; Pf growth 48h: 9%; Pf growth 96h: 243%; Shiga toxin inh: 13; NS1 function inh: 2%; CHX counter: 0

How did Cc1cc(O)cc(C)c1Cl do in these assays?
Giardia FBPA inh: inconclusive; Pf growth 48h: 15µM*; Pf growth 96h: 8.5µM*

How did CC(C)=CCn1cnc2c1c(=O)n(C)c(=O)n2C do in these assays?
Giardia FBPA inh: 3%
